This note sets out measurements from ChEMBL document CHEMBL1961873, “Compounds: GSK PKIS; Assays: Nanosyn kinase panel” (2012).

Assay [1] has as its target T1, Mitogen-activated protein kinase 12 (Homo sapiens) (UniProt P53778).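 Further: values are averaged p38gamma kinase inhibition readings, compounds tested at 1 µM.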
T1 sequence (whole entry): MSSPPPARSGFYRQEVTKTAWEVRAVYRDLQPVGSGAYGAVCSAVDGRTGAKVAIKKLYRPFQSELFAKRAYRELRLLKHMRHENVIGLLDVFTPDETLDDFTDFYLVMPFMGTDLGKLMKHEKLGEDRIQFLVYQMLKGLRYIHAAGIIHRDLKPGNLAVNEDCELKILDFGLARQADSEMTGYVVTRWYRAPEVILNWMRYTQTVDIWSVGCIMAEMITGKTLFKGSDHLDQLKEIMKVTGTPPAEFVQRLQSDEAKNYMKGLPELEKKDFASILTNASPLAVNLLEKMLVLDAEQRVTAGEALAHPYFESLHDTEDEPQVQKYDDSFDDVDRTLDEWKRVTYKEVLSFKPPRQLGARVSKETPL
Conditions: at 1 µM.

Assay [2] has as its target SRSF protein kinase 1 (Homo sapiens) (UniProt Q96SB4). To be noted: at 0.1 µM.
The target is the same in assay [3]. To be noted: at 1 µM.
In assay [4] the target is Phosphatidylinositol 4,5-bisphosphate 3-kinase catalytic subunit alpha isoform (Homo sapiens) (UniProt P42336). Conditions: at 0.1 µM.
Chain of Phosphatidylinositol 4,5-bisphosphate 3-kinase catalytic subunit alpha isoform (Homo sapiens) (P42336 whole entry, canonical isoform): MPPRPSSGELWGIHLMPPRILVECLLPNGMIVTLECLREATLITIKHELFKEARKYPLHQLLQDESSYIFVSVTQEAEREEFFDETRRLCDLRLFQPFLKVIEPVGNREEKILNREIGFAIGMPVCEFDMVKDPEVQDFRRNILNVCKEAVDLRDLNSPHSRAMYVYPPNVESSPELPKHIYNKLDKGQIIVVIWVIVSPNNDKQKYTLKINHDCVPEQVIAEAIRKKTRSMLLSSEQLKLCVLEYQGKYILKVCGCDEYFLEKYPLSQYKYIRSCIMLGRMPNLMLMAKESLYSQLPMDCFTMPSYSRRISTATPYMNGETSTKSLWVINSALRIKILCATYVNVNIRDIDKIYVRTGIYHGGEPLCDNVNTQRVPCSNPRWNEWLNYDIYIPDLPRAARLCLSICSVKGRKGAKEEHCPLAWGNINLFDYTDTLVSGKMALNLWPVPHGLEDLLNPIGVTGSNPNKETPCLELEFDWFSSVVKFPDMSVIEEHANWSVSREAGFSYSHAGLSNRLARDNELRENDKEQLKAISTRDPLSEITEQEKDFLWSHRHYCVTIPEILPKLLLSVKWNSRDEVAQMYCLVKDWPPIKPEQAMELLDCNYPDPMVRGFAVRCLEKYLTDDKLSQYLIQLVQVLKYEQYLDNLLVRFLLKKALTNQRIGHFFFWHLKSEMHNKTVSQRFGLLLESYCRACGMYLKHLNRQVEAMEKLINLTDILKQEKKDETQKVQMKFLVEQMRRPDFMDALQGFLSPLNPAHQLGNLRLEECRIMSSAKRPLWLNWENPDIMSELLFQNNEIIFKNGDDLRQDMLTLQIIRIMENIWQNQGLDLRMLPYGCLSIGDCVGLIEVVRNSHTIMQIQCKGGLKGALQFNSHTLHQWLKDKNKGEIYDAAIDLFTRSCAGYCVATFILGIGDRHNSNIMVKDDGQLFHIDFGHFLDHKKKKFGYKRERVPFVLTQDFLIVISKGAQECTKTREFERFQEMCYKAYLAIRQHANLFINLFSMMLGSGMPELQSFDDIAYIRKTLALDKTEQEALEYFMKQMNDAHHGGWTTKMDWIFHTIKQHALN
The target is the same in assay [5]. To be noted: at 1 µM.
Assay [6] concerns the target T2, Phosphatidylinositol 4,5-bisphosphate 3-kinase catalytic subunit delta isoform (Homo sapiens) (UniProt O00329).
T2 sequence (whole entry): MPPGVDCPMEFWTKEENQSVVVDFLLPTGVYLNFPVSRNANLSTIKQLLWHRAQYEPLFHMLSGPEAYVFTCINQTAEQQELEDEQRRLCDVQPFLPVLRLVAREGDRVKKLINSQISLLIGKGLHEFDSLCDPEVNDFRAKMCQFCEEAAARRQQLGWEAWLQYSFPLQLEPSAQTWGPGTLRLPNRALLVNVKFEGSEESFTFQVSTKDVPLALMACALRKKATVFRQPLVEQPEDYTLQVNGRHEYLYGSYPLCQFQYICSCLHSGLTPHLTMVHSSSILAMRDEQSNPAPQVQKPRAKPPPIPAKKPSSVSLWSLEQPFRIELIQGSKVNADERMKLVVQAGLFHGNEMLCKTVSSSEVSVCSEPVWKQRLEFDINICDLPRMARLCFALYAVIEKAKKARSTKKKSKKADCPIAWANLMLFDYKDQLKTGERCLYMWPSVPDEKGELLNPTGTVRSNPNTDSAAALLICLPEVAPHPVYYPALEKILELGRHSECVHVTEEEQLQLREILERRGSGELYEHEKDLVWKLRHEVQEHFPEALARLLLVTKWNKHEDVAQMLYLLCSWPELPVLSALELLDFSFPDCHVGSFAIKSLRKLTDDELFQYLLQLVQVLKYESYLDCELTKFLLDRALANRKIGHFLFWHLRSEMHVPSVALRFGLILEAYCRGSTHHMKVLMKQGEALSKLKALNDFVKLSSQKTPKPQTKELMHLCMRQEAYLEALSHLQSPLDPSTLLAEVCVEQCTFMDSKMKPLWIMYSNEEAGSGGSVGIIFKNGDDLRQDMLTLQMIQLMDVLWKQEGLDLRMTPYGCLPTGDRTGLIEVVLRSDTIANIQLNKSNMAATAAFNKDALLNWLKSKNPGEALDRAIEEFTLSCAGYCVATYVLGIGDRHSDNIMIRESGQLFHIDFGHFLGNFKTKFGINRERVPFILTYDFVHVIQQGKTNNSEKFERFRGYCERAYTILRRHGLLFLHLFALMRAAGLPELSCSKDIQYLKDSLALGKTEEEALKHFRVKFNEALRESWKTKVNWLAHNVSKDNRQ
To be noted: at 0.1 µM.

The target of assay [7] is T2, Phosphatidylinositol 4,5-bisphosphate 3-kinase catalytic subunit delta isoform (Homo sapiens). To be noted: at 1 µM.
Assay [8] concerns the target Phosphatidylinositol 4-kinase beta (Homo sapiens) (UniProt Q9UBF8). To be noted: at 0.1 µM.
Assay [9] shares this target. To be noted: at 1 µM.
Assay [10] addresses Sphingosine kinase 1 (Homo sapiens) (UniProt Q9NYA1). To be noted: at 0.1 µM.
Assay [11] shares this target. Conditions: at 1 µM.
The target in assay [12] is T3, Sphingosine kinase 2 (Homo sapiens) (UniProt Q9NRA0).
T3 sequence (whole entry): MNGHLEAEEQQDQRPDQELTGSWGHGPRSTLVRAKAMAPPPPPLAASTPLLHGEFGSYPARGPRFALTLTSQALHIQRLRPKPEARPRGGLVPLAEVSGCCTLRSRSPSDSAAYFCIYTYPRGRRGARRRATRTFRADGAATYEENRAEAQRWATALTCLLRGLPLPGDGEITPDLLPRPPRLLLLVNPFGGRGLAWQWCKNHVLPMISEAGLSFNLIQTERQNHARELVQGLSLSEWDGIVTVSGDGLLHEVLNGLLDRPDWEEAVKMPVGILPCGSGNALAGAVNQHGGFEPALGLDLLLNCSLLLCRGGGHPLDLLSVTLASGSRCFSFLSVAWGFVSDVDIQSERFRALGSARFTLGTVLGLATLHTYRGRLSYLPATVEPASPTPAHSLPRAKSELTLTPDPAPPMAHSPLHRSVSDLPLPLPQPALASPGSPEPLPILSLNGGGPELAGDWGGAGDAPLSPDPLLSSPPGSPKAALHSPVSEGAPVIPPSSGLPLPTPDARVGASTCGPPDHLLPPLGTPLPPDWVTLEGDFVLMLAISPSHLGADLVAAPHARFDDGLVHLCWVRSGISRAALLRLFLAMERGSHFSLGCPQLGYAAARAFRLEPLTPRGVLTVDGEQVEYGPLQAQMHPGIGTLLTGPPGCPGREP
To be noted: at 0.1 µM.

Assay [13] addresses T3, Sphingosine kinase 2 (Homo sapiens). To be noted: at 1 µM.
Assay [14] concerns the target Casein kinase II subunit alpha (Homo sapiens) (UniProt P68400). Conditions: at 0.1 µM.
The target is the same in assay [15]. Conditions: at 1 µM.
Assay [16] concerns the target T4, Inhibitor of nuclear factor kappa-B kinase subunit alpha (Homo sapiens) (UniProt O15111).
T4 sequence (whole entry): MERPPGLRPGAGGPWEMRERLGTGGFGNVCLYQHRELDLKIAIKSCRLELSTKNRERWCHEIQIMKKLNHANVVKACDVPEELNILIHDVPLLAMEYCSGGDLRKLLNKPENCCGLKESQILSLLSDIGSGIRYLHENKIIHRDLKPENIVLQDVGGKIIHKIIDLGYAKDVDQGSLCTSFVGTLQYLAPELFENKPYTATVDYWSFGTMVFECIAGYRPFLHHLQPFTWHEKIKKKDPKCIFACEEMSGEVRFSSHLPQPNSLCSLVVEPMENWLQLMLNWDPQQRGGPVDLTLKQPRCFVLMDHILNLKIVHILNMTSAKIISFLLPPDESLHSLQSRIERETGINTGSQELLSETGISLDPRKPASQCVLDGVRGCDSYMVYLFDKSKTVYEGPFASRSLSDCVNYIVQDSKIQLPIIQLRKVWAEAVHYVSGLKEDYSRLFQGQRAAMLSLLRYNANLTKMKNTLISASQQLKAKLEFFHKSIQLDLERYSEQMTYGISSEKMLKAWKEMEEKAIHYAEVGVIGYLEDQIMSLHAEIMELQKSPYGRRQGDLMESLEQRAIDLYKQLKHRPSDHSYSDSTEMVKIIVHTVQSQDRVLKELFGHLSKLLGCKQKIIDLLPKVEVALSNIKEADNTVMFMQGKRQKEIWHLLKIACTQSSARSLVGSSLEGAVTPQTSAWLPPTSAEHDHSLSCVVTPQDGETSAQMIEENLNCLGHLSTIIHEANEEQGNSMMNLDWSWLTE
To be noted: at 0.1 µM.

The target in assay [17] is T4, Inhibitor of nuclear factor kappa-B kinase subunit alpha (Homo sapiens). To be noted: at 1 µM.
Assay [18] deals with T5, Inhibitor of nuclear factor kappa-B kinase subunit beta (Homo sapiens) (UniProt O14920).
T5 sequence (whole entry): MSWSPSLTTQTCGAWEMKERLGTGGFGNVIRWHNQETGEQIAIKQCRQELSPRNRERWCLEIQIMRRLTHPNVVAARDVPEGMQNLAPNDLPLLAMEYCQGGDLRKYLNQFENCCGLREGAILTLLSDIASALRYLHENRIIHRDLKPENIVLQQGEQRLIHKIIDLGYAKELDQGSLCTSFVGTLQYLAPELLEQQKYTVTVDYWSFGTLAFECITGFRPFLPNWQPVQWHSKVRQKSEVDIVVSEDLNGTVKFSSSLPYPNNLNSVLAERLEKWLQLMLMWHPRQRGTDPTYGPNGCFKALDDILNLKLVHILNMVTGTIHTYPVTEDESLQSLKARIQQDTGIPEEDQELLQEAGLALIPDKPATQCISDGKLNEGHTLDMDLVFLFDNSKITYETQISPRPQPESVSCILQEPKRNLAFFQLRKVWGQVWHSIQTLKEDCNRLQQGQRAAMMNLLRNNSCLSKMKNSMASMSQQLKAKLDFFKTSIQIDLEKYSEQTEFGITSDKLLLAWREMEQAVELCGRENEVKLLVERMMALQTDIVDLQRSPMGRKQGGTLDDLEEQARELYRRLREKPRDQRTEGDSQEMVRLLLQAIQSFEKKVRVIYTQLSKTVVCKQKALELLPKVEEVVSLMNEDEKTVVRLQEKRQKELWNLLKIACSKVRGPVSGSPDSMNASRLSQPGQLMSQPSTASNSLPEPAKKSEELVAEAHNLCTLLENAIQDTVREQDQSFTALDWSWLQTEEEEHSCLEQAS
Conditions: at 0.1 µM.

For assay [19], the target named is T5, Inhibitor of nuclear factor kappa-B kinase subunit beta (Homo sapiens). Conditions: at 1 µM.
In assay [20] the target is T6, Inhibitor of nuclear factor kappa-B kinase subunit epsilon (Homo sapiens) (UniProt Q14164).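 Further: mean inhibition of IKKε reported, from the GSK PKIS dataset.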
T6 sequence (whole entry): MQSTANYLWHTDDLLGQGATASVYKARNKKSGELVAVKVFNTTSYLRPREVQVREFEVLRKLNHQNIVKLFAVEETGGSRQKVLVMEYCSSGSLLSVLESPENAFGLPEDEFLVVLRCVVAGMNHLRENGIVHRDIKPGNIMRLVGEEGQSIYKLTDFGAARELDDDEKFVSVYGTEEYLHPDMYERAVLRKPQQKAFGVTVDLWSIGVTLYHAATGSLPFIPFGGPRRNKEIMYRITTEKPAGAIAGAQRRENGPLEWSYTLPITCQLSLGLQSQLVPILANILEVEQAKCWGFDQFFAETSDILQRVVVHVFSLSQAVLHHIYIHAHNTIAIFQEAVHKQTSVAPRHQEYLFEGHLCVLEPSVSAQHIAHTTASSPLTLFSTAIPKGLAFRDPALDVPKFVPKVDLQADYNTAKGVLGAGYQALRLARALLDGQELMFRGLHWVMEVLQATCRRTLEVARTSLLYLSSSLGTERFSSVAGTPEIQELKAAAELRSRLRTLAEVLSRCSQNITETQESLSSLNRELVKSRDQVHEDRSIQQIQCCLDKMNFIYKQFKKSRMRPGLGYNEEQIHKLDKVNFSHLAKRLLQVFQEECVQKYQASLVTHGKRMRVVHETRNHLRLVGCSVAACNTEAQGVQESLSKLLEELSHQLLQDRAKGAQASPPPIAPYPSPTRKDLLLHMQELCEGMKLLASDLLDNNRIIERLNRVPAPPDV
Conditions: at 0.1 µM.

Chain of Casein kinase II subunit alpha (Homo sapiens) (P68400 whole entry, looked up): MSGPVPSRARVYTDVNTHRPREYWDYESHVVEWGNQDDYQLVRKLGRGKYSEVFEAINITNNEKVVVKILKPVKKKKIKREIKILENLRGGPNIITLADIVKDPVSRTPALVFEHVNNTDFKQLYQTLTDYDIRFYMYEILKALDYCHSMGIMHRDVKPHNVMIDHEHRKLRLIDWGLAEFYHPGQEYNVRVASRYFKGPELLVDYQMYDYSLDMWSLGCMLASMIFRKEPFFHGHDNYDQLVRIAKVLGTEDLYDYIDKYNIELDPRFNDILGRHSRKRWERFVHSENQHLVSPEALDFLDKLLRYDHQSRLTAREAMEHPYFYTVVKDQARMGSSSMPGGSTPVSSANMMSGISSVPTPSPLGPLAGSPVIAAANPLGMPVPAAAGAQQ
Chain of Sphingosine kinase 1 (Homo sapiens) (Q9NYA1 whole entry): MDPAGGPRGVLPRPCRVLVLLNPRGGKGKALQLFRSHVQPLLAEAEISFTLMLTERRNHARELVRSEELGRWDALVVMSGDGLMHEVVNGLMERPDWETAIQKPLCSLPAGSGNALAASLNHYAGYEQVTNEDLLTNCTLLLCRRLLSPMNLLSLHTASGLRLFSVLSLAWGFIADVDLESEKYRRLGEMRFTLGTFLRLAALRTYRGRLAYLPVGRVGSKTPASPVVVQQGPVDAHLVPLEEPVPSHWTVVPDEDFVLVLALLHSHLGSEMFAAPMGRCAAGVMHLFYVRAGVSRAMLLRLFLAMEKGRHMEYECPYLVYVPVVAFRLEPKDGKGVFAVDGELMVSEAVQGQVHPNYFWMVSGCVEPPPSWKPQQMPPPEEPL
Chain of Phosphatidylinositol 4-kinase beta (Homo sapiens) (Q9UBF8 2-816 limits assumed): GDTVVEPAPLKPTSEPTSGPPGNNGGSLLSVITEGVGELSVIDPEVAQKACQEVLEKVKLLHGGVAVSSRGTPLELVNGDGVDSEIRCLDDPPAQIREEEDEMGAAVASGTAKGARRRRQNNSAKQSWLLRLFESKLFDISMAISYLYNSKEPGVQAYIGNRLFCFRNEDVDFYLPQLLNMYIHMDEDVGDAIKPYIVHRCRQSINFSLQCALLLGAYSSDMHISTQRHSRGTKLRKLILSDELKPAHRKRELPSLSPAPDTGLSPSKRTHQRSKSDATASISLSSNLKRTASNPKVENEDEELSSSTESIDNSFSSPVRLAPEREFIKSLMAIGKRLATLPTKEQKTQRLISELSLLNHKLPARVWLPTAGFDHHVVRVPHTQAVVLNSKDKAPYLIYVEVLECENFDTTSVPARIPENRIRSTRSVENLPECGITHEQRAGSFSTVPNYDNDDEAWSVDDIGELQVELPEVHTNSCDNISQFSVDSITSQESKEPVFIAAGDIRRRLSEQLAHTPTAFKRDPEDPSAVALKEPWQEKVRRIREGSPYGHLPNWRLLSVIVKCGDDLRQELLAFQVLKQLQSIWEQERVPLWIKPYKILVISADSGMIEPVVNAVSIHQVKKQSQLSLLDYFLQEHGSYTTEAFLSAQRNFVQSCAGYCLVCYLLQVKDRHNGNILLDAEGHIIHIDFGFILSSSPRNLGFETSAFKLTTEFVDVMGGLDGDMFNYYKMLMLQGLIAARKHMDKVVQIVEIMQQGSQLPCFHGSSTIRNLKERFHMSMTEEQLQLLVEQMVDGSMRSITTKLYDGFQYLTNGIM
Chain of SRSF protein kinase 1 (Homo sapiens) (Q96SB4 whole entry): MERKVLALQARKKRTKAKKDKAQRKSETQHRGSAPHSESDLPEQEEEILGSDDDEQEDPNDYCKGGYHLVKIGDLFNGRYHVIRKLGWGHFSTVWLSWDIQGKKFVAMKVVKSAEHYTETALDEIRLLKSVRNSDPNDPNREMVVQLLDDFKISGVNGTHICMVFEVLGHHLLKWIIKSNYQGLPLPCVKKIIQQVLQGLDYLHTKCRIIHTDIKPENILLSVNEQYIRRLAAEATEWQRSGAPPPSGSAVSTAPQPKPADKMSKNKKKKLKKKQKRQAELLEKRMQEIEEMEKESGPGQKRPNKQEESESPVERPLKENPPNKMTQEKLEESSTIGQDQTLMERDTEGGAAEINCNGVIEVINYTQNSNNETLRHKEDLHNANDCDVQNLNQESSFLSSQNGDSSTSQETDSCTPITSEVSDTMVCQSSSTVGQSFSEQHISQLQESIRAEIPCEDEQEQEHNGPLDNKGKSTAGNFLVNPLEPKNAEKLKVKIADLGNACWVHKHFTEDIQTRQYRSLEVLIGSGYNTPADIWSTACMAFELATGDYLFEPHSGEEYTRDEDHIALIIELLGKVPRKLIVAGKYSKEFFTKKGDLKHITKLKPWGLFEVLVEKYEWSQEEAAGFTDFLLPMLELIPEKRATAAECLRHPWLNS

The inhibition is the change of the read-out against control, counted positive when it falls. `CCn1c(-c2nonc2N)nc2c(C#CC(C)(C)O)nc(CN3CCCC3)cc21`: the inhibition in assay [1] is 0.15%; in assay [2], -2.3%; in assay [3], -2.96%; in [4], -2.21%; in assay [5] it was -0.12%; in [6] it was 0.87%. Moreover, the inhibition in [7] was 3.83%; in assay [8], -0.02%; in assay [9] it was -2.03%; in assay [10] it was 0.49%; in assay [11], 0.08%; in assay [12] it was 2.01%. The inhibition in [13] was 1.13%; in assay [14], -0.41%; in assay [15] it was 0.78%; in assay [16], -1.06%; in assay [17], 0.78%; in assay [18], -1.14%. Moreover, the inhibition in assay [19] is -3.01%; in assay [20] it was 5.75%.

For `c1cnn2ncc(-c3ccnc(Nc4ccc5c(c4)OCCO5)n3)c2c1`, the inhibition was 6.13% in [1]; 0.05% in assay [2]; 2.88% in assay [3]; 7.25% in assay [4]; 30.2% in assay [5]; 4.69% in assay [6]. Moreover, the inhibition in assay [7] is 26.1%; in assay [8] it was 1.98%; in assay [9], 9.37%; in [10], 1.6%; in assay [11], -1.74%; in [12], 2.07%. Further, the inhibition in assay [13] was 0.2%; in assay [14], 13.2%; in [15], 47.5%; in assay [16], 14.7%; in assay [17] it was 60.5%; in [18], 8.92%. For the same molecule, the values for the inhibition in assay [19] and in assay [20] were 30% and 6.75%, respectively.

For the molecule `CS(=O)(=O)Nc1ccc(N/C=C2\C(=O)Nc3ccccc32)cc1`, the inhibition in assay [1] is -0.19%; in assay [2], 1.24%; in [3], 1.9%; in [4] it was -2.27%; in assay [5], -1.98%; in assay [6], -1.26%. For the same molecule, the inhibition in [7] is -0.45%; in assay [8], -4.55%; in [9], -0.72%; in assay [10], -0.88%; in assay [11], 0.22%; in assay [12] it was -1.15%. The inhibition in assay [13] is 0.65%; in assay [14], 2.93%; in assay [15], 0.34%; in [16], -1.19%; in assay [17], 13.7%; in [18], -4.89%. Moreover, the inhibition in assay [19] is -1.38%; in assay [20] it was -4.27%.
